# Reference: PubChem BioAssay AID2284089 (EPA ToxCast)
# Activity calls are given as the source filed them. The calls were made as follows: active = hit-call score of the fitted dose curve at least 0.9, where 1 is the maximum; inactive = score below 0.9.
# Target: Cytochrome P450 2C19 (Homo sapiens) (UniProt P33261)
# Assay: ERF_FR_ADME_hCYP2C19_CEC: Eurofins (ERF) CYP450-related Enzyme Activity (ADME) Assay for CYP2C19 Inhibition Assay, CEC Subtrate
# Description: ERF_FR_ADME_hCYP2C19_CEC is a biochemical, single-readout assay that uses extracted gene-proteins in a cell-free assay. Measurements were taken 0.83 hour after chemical dosing in a 96-well plate. See CYP2C19 inhibition (recombinant, CEC substrate).ERF_FR_ADME_hCYP2C19_CEC is an assay component calculated from the ERF_FR_ADME_hCYP2C19_CEC assay. It is designed to measure enzyme activity using a type of enzyme reporter as detected by fluorescence intensity of HFC with fluorimetry technology.Data from the assay component ERF_FR_ADME_hCYP2C19_CEC was analyzed at the assay endpoint, ERF_FR_ADME_hCYP2C19_CEC, in the positive analysis fitting direction relative to acetonitrile as the negative control and baseline of activity. Using a type of enzyme reporter, loss-of-signal activity can be used to understand changes in enzymatic activity as they relate to gene CYP2C19. To generalize the intended target to other relatable targets, this assay endpoint is annotated to the cyp intended target family, where the subfamily is steroidogenesis-related.
# Assay is performed with 1 compound concentration(s) and each concentration tested using 2 replicate
# Sequence of Cytochrome P450 2C19 (Homo sapiens) (P33261 whole entry, looked up): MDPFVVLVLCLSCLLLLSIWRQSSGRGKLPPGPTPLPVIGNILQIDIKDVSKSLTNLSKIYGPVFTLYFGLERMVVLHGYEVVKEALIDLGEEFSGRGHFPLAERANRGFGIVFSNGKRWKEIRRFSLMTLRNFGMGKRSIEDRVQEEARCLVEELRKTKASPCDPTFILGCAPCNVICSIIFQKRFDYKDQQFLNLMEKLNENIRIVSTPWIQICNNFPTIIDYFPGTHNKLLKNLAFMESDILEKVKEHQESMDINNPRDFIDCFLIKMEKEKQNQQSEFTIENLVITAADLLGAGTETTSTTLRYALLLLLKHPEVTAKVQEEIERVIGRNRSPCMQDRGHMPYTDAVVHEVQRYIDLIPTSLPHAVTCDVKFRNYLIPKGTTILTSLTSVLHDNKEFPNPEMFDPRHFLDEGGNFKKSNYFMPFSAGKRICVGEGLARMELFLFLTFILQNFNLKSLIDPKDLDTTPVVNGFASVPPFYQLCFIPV
row,Compound,AC50
1,O=C(/C=C/c1ccc(O)cc1)CC(=O)/C=C/c1ccc(O)cc1,1.47 µM (active)
